Results from the supplement of paper PMC10849652.
The full data set covers some 8,800 targets. This sample favours those with a hit. About 0.5% of all pairs of compound and target were hits.

Legend:
Assay in all cases: log2 fold change, soluble protein after heating vs DMSO (PISA); higher = thermal stabilisation; K562 lysate, 10 uM; active = over 0.2 and 3.5 SD of the protein, either way, in both replicates (recomputed)
erlotinib = compound: C#Cc1cccc(Nc2ncnc3cc(OCCOC)c(OCCOC)cc23)c1 [erlotinib]
Method in brief: (§1)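 Following dounce homogenisation of K562 pellets in PBS pH 7.4 with 1 mM MgCl2, crude extract at 1 mg/mL protein was incubated for 30 min with 10 μM compound. Aliquots were then heated for 3 min over 48°C-58°C and pooled, NP-40 was added to 0.5% at 4°C, and soluble protein was recovered as the supernatant at 21,000xg for 90 min. Channel-sum-equalised TMTpro 16plex LC-MS/MS quantified this protein. Each value, from duplicates, is a log-two fold change in thermal stability relative to solvent controls.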

[1] = compound: C/C(=N\NC(=O)C1=CC(=CC=C1)S(=O)(=O)N2CCOCC2)/C3=C(C=CC(=C3)Cl)O
Method in brief: as §1

[2] = compound: C1=CC(=CC=C1C2=NC3=C(N2)C=C(C=C3)C(=O)N)OC4=CC=C(C=C4)Cl
Method in brief: as §1

[3] = compound: C1=CC2=C(C=CC(=C2)/C=C\3/C(=O)NC(=NCC4=CC=CS4)S3)N=C1
Method in brief: as §1

[4] = compound: C1=CC2=NC=CN=C2C=C1/C=C/3\C(=O)NC(=O)S3
Method in brief: as §1

[5] = compound: C1=CC=C(C=C1)C2=NC(=C(N2)C3=CC=NC=C3)C4=CC(=C(C=C4)Cl)O
Method in brief: as §1

[6] = compound: C1=CC=C2C(=C1)C3=NNC4=CC=CC(=C43)C2=O
Method in brief: as §1

[7] = compound: C1CCN(C1)C(=O)NC2=CC=CC(=C2)NC3=NC=C(C(=N3)NCCC4=CN=CN4)Br
Method in brief: as §1

[8] = compound: C1CN(CCC1(CC2=CC=C(C=C2)Cl)N)C3=NC=NC4=C3C=CN4
Method in brief: as §1

IRAK-1-4 Inhibitor I = compound: C1COCCN1CCN2C3=CC=CC=C3N=C2NC(=O)C4=CC(=CC=C4)[N+](=O)[O-] [IRAK-1-4 Inhibitor I]
Method in brief: as §1

ibrutinib = compound: C=CC(=O)N1CCC[C@@H](n2nc(-c3ccc(Oc4ccccc4)cc3)c3c(N)ncnc32)C1 [ibrutinib]
Method in brief: as §1

[9] = compound: CC(=O)c1cnc2ccc(-c3cc(Cl)c(O)c(Cl)c3)nc2c1N[C@H]1CC[C@H](CN(C)C)CC1
Method in brief: as §1

ralimetinib = compound: CC(C)(C)Cn1c(N)nc2ccc(-c3[nH]c(C(C)(C)C)nc3-c3ccc(F)cc3)nc21 [ralimetinib]
Method in brief: as §1

[10] = compound: CC(C)(O)CC(=O)NCCn1ccc2ncnc(Nc3ccc(Oc4cccc(C(F)(F)F)c4)c(Cl)c3)c21
Method in brief: as §1

[11] = compound: CC(C)C1=C2N=C(C=C(N2N=C1)NCC3=CC=CC=C3)NCCCCCCN
Method in brief: as §1

[12] = compound: CC1=C(C(CC(=O)N1)C2=CC=C(C=C2)C(F)(F)F)C(=O)NC3=C(C=C4C(=C3)C=NN4)F
Method in brief: as §1

[13] = compound: CC1=C(C2=C(C=C1)C(=O)C3=CC=CC=C3N2CCCN)C
Method in brief: as §1

[14] = compound: CC1=C(C=C(C=C1)NC(=O)C2=CC(=CC=C2)C(C)(C)C#N)NC3=CC4=C(C=C3)N=CN(C4=O)C
Method in brief: as §1

[15] = compound: CC1=C(C=C(C=C1)NC(=O)C2=CC(=CC=C2)N(C)C)NC(=O)C3=CC=C(C=C3)O
Method in brief: as §1

[16] = compound: CC1=CC=C(C=C1)SC2=C3C=C(SC3=CN=C2)C(=O)N
Method in brief: as §1

Measured: log2 fold change

EFCAB14 (UniProt O75071)
inactive: erlotinib 0.019 | [1] 0.115 | [2] 0.043 | [3] -0.036 | [4] -0.019 | [5] -0.042 | [6] -0.022 | [7] 0.01 | [8] 0.042 | IRAK-1-4 Inhibitor I 0.011 | ibrutinib 0.026 | [9] 0.015 | ralimetinib 0.055 | [10] -0.075 | [11] -0.045 | [12] 0.077 | [13] 0.02 | [14] 0.011 | [15] 0.016 | [16] 0.012

ERLIN2 (UniProt O94905)
Sequence of UniProt O94905 (O94905 whole entry, looked up): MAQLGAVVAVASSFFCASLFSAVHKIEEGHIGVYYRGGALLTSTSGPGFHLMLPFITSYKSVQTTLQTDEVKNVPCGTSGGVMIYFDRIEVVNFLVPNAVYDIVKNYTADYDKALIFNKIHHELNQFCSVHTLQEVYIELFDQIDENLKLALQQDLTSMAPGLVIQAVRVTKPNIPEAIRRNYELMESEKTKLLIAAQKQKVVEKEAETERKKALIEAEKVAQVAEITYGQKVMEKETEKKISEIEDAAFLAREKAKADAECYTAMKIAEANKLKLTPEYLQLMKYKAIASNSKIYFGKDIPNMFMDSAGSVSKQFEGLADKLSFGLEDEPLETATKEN
inactive: erlotinib -0.028 | [1] 0.051 | [2] -0.1 | [3] -0.002 | [4] -0.047 | [5] -0.019 | [6] -0.031 | [7] -0.039 | [8] 0.006 | IRAK-1-4 Inhibitor I -0.013 | ibrutinib 0.033 | [9] -0.028 | ralimetinib 0.026 | [10] -0.023 | [11] -0.023 | [12] -0.012 | [13] -0.031 | [14] -0.016 | [15] 0.066 | [16] -0.014

GATAD2A isoform 3 (UniProt Q86YP4)
Sequence of UniProt Q86YP4 (Q86YP4 whole entry, looked up): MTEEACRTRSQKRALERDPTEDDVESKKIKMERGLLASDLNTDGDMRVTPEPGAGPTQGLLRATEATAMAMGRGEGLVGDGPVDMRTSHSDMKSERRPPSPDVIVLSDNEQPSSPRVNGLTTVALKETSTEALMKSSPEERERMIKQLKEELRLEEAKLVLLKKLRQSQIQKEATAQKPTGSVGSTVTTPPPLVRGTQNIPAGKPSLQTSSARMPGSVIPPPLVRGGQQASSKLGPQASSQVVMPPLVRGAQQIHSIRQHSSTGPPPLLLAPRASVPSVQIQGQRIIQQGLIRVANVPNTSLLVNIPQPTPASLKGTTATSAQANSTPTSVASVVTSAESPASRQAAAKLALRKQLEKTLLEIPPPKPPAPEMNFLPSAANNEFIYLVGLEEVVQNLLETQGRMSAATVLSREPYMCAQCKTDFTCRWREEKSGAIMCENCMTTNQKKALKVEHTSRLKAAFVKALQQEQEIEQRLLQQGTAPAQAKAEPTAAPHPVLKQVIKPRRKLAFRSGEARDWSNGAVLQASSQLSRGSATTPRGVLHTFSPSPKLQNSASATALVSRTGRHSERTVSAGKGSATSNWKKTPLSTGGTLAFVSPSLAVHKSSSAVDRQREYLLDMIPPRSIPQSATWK
inactive: erlotinib 0.012 | [1] -0.124 | [2] -0.003 | [3] -0.034 | [4] 0.003 | [5] -0.002 | [6] -0.035 | [7] -0.037 | [8] 0.034 | IRAK-1-4 Inhibitor I -0.016 | ibrutinib 0.017 | [9] 0.008 | ralimetinib 0.023 | [10] 0.01 | [11] 0.012 | [12] -0.004 | [13] 0.005 | [14] 0.01 | [15] 0.016 | [16] -0.005

FANCI (UniProt Q9NVI1)
Sequence of UniProt Q9NVI1 (Q9NVI1 whole entry, looked up): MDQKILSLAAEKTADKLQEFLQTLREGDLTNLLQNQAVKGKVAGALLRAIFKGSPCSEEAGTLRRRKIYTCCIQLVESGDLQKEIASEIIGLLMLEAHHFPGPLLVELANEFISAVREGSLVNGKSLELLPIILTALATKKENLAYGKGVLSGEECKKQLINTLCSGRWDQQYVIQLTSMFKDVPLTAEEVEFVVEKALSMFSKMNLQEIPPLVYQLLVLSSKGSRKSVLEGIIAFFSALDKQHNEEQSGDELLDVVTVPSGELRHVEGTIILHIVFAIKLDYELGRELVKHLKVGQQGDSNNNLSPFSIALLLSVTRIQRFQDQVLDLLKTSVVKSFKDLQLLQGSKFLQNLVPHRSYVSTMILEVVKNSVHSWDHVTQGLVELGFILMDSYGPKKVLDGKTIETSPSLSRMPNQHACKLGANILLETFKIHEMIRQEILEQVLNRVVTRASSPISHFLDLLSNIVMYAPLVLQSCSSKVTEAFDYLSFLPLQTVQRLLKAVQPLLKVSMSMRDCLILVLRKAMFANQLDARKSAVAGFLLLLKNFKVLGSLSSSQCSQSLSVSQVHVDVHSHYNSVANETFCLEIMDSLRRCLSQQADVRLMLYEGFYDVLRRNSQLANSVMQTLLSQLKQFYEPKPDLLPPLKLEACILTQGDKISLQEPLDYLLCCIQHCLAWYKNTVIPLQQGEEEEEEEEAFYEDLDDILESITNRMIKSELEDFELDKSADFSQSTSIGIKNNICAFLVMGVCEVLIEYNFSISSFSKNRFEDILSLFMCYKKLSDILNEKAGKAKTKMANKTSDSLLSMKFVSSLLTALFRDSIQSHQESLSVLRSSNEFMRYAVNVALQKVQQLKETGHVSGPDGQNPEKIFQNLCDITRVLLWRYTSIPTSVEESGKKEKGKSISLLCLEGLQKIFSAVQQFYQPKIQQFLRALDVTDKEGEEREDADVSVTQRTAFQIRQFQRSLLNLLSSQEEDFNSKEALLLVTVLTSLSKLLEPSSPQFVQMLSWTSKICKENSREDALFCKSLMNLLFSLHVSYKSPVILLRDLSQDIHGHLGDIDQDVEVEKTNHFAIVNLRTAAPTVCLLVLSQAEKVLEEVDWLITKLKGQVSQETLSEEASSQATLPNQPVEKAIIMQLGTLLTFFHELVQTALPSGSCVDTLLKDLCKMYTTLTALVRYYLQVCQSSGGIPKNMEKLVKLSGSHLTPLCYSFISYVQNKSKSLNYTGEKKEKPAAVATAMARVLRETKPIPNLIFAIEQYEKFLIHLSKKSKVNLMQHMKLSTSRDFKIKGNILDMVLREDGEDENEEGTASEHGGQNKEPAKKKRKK
inactive: erlotinib 0.012 | [1] -0.031 | [2] -0.056 | [3] 0.013 | [4] 0.021 | [5] -0.001 | [6] -0.051 | [7] -0.008 | [8] -0.009 | IRAK-1-4 Inhibitor I 0.013 | ibrutinib -0.024 | [9] 0.022 | ralimetinib 0.02 | [10] -0.024 | [11] -0.038 | [12] -0.021 | [13] 0.026 | [14] 0.002 | [15] 0.033 | [16] 0.014

EIF2B4 isoform 2 (UniProt Q9UI10)
Sequence of UniProt Q9UI10 (Q9UI10 whole entry, looked up): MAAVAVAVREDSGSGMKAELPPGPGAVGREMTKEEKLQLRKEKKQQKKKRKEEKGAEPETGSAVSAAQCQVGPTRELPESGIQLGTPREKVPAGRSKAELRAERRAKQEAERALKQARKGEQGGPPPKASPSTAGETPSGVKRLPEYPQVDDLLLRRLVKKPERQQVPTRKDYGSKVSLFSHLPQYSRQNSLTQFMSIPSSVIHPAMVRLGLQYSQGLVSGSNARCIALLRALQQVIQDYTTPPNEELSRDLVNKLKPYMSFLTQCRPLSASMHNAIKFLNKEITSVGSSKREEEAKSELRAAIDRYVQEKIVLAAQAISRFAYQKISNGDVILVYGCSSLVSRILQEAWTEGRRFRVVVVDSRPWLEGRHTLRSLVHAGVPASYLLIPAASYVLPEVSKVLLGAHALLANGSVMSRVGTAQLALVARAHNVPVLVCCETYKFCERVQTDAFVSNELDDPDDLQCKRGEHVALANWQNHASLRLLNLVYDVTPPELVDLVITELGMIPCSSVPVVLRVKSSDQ
inactive: erlotinib 0.031 | [1] 0.027 | [2] 0.008 | [3] 0.041 | [4] 0.009 | [5] 0.013 | [6] -0.04 | [7] -0.006 | [8] -0.008 | IRAK-1-4 Inhibitor I 0.03 | ibrutinib 0.011 | [9] 0.011 | ralimetinib 0.009 | [10] -0.005 | [11] -0.036 | [12] -0.004 | [13] -0.036 | [14] 0.001 | [15] -0.005 | [16] 0.04

FASTKD2 (UniProt Q9NYY8)
inactive: erlotinib 0.028 | [1] 0.041 | [2] -0.005 | [3] 0.03 | [4] 0.019 | [5] -0.007 | [6] -0.018 | [7] 0.013 | [8] 0.002 | IRAK-1-4 Inhibitor I 0.016 | ibrutinib -0.008 | [9] -0.006 | ralimetinib -0.004 | [10] -0.039 | [11] -0.013 | [12] 0.003 | [13] -0.007 | [14] 0.034 | [15] -0.001 | [16] 0.024

FADS1, A0A0A0MR51
inactive: erlotinib -0.006 | [1] -0.033 | [2] -0.008 | [3] 0.085 | [4] -0.026 | [5] -0.012 | [6] 0.05 | [7] -0.002 | [8] -0.064 | IRAK-1-4 Inhibitor I -0.026 | ibrutinib 0.011 | [9] 0.178 | ralimetinib 0.094 | [10] 0.094 | [11] -0.003 | [12] -0.032 | [13] 0.002 | [14] 0.113 | [15] -0.08 | [16] -0.115

GCDH (UniProt Q92947)
inactive: erlotinib -0.038 | [1] 0.1 | [2] -0.023 | [3] 0.051 | [4] 0.089 | [5] -0.027 | [6] 0.009 | [7] 0 | [8] 0 | IRAK-1-4 Inhibitor I 0.011 | ibrutinib -0.046 | [9] 0.028 | ralimetinib -0.04 | [10] 0.014 | [11] -0.051 | [12] 0.069 | [13] -0.019 | [14] 0.086 | [15] -0.017 | [16] -0.03

EDARADD (UniProt Q8WWZ3)
Sequence of UniProt Q8WWZ3 (Q8WWZ3 whole entry, looked up): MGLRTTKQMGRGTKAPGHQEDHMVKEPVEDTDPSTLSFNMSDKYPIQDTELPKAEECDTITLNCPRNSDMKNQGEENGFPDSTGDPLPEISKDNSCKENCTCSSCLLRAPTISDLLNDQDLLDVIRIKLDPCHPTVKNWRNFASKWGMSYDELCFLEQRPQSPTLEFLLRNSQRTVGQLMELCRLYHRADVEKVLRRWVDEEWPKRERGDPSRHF
inactive: erlotinib 0.013 | [1] -0.022 | [2] 0.045 | [3] 0.019 | [4] -0.027 | [5] 0.049 | [6] -0.03 | [7] -0.035 | [8] -0.064 | IRAK-1-4 Inhibitor I 0.031 | ibrutinib 0.22 | [9] -0.019 | ralimetinib -0.003 | [10] -0.071 | [11] -0.008 | [12] -0.007 | [13] 0.062 | [14] 0.041 | [15] 0.017 | [16] -0.035

FAM120B (UniProt Q96EK7)
Sequence of UniProt Q96EK7 (Q96EK7 whole entry, looked up): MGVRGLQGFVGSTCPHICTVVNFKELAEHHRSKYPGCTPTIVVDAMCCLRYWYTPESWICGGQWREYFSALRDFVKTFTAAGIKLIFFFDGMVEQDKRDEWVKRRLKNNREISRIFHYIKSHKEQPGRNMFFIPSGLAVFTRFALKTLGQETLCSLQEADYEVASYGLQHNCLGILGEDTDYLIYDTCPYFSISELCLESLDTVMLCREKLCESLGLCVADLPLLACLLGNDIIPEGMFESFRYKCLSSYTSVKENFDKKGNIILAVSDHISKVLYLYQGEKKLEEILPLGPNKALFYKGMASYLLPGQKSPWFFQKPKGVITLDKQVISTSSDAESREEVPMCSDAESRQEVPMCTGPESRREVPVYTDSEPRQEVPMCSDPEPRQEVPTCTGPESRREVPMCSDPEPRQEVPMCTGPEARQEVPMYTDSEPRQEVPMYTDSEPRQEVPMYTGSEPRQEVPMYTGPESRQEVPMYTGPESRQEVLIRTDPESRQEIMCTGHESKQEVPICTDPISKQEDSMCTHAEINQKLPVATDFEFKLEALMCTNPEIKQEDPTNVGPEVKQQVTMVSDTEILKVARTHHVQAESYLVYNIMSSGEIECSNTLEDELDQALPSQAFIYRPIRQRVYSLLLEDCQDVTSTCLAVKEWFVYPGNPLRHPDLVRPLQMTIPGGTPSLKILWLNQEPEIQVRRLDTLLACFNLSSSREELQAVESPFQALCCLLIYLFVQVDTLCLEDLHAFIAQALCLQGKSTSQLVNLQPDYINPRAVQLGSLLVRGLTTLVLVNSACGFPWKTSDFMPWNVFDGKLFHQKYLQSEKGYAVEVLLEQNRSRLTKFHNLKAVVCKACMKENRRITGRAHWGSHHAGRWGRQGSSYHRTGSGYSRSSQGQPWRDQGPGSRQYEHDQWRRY
inactive: erlotinib 0.056 | [1] -0.032 | [2] 0.036 | [3] 0.035 | [4] 0.02 | [5] -0.004 | [6] 0.044 | [7] -0.013 | [8] 0.007 | IRAK-1-4 Inhibitor I 0.009 | ibrutinib 0.023 | [9] -0.003 | ralimetinib 0.035 | [10] -0.013 | [11] 0.031 | [12] -0.028 | [13] 0.002 | [14] 0.008 | [15] 0.041 | [16] 0.012

GEMIN2 (UniProt O14893)
Sequence of UniProt O14893 (O14893 whole entry, looked up): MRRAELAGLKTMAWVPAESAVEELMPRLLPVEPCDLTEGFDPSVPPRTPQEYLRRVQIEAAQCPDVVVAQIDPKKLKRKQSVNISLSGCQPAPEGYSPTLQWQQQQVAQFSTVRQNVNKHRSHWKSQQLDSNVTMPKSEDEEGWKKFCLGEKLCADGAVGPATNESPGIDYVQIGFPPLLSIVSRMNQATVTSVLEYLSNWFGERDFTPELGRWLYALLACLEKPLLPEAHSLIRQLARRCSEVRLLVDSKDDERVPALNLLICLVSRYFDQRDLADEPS
inactive: erlotinib 0.032 | [1] 0.047 | [2] -0.001 | [3] 0.053 | [4] 0.028 | [5] 0.015 | [6] -0.11 | [7] -0.007 | [8] 0.011 | IRAK-1-4 Inhibitor I 0.05 | ibrutinib -0.044 | [9] 0.016 | ralimetinib 0 | [10] -0.11 | [11] 0.033 | [12] -0.014 | [13] -0.025 | [14] -0.045 | [15] 0.006 | [16] 0.026

ESYT2 (UniProt H7BXI1)
inactive: erlotinib -0.056 | [1] 0.037 | [2] -0.017 | [3] 0.042 | [4] -0.025 | [5] -0.022 | [6] -0.076 | [7] -0.005 | [8] -0.008 | IRAK-1-4 Inhibitor I 0.019 | ibrutinib 0.035 | [9] -0.022 | ralimetinib 0.003 | [10] -0.039 | [11] -0.04 | [12] 0.046 | [13] 0.05 | [14] 0.015 | [15] -0.025 | [16] -0.044

EXOC1 (UniProt Q9NV70)
inactive: erlotinib 0.05 | [1] -0.005 | [2] -0.047 | [3] -0.009 | [4] 0.074 | [5] -0.035 | [6] -0.043 | [7] 0.014 | [8] -0.016 | IRAK-1-4 Inhibitor I -0.011 | ibrutinib -0.043 | [9] 0.012 | ralimetinib 0.04 | [10] -0.004 | [11] -0.023 | [12] -0.022 | [13] 0.016 | [14] -0.026 | [15] 0.032 | [16] -0.011

EXOC4 (UniProt Q96A65)
inactive: erlotinib 0.031 | [1] 0.034 | [2] -0.065 | [3] 0.031 | [4] 0.012 | [5] -0.015 | [6] -0.026 | [7] -0.011 | [8] 0.011 | IRAK-1-4 Inhibitor I -0.009 | ibrutinib -0.004 | [9] -0.011 | ralimetinib 0.014 | [10] -0.031 | [11] -0.003 | [12] -0.013 | [13] 0.022 | [14] -0.031 | [15] 0.02 | [16] 0.002

ESPL1 (UniProt Q14674)
active: [16] -0.371
inactive: erlotinib 0.147 | [1] 0.019 | [2] 0.074 | [3] -0.086 | [4] 0.009 | [5] -0.011 | [6] 0.054 | [7] -0.025 | [8] 0.006 | IRAK-1-4 Inhibitor I -0.028 | ibrutinib -0.076 | [9] -0.335 | ralimetinib 0.002 | [10] 0.01 | [11] 0.04 | [12] -0.005 | [13] -0.036 | [14] -0.04 | [15] 0.076

EXOC5 (UniProt O00471)
Sequence of UniProt O00471 (O00471 whole entry, looked up): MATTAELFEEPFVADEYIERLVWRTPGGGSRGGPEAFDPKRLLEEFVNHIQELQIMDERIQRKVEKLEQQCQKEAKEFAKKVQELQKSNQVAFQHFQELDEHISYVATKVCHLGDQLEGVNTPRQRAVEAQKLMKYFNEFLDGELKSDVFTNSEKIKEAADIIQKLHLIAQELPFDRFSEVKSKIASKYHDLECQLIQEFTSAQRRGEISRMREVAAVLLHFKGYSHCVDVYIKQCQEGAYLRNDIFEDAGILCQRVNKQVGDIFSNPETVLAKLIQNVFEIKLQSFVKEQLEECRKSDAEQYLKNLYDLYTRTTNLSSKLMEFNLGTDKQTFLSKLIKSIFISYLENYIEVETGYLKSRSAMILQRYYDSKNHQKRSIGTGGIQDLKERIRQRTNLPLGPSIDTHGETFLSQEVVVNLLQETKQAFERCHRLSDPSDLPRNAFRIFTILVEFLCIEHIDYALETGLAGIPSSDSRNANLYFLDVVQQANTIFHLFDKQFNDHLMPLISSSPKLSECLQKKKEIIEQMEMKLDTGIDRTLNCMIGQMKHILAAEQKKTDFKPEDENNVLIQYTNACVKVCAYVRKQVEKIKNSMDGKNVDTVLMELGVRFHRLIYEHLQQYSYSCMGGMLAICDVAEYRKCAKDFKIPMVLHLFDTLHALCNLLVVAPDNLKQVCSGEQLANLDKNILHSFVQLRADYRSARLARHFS
inactive: erlotinib 0.022 | [1] -0.021 | [2] -0.041 | [3] 0.033 | [4] -0.006 | [5] -0.013 | [6] -0.016 | [7] 0.005 | [8] 0.006 | IRAK-1-4 Inhibitor I -0.011 | ibrutinib -0.015 | [9] 0.012 | ralimetinib 0.04 | [10] -0.003 | [11] -0.016 | [12] 0.008 | [13] 0.003 | [14] -0.024 | [15] 0.041 | [16] -0.013
